Inconclusive results are not listed. The source made the active and inactive calls. Calls follow the shape of the dose curve; as a rule, active = well fitted inhibition curve with a large enough effect; inconclusive = small, poorly fitted or top-dose-only effect; inactive = flat fitted curve, though single readings scatter.
Columns and labels:
TAB109 = test: qHTS profiling for inhibitors of Plasmodium falciparum proliferation (AID 504749);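 also: 0% = DMSO vehicle and full inhibition = artemisinin control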; settings: P. falciparum in erythrocytes, SYBR Green DNA, 72 h; series mostly up to 28.7 µM
Outline: (§1)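 Parasite proliferation within erythrocytes, 72 h exposure. Endpoint: SYBR Green I fluorescence after overnight lysis at room temperature. Controls: 0.29 uM artemisinin, DMSO.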

TAB113 = test: as above; settings: P. falciparum in erythrocytes, SYBR Green DNA, 72 h; series mostly up to 28.7 µM
Outline: as §1

TAB165 = test: as above; settings: P. falciparum in erythrocytes, SYBR Green DNA, 72 h; series mostly up to 28.7 µM
Outline: as §1

W2 = test: as above; settings: P. falciparum in erythrocytes, SYBR Green DNA, 72 h; series mostly up to 28.7 µM
Outline: as §1

CRL-7250 = normal cell line; test: Cytotoxic Profiling of Annotated Libraries Using Quantitative High-Throughput Screening (AID 1296008); settings: Five cell lines viability, CellTiter-Glo ATP luminescence, 48-72 h; stronger effect = lower value; as to max response: % is scaled to controls: 0 for no effect and ±100 for the full control effect
Outline: (§2)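 Compounds were pin-transferred onto cells and incubated 48 or 72 hr at 37 degree Celsius, 95% humidity. CellTiter-Glo was added, plates sat 10 min at room temperature, then ATP-coupled luminescence was imaged as the viability read-out.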

HEK293 = test: as above; settings: Five cell lines viability, CellTiter-Glo ATP luminescence, 48-72 h; stronger effect = lower value
Outline: as §2

HaCat [1] = test: as above; settings: Five cell lines viability, CellTiter-Glo ATP luminescence, 48-72 h; stronger effect = lower value
Outline: as §2

KB-3-1 = test: as above; settings: Five cell lines viability, CellTiter-Glo ATP luminescence, 48-72 h, stronger effect = lower value
Outline: as §2

NIH3T3 = test: as above; settings: Five cell lines viability, CellTiter-Glo ATP luminescence, 48-72 h; stronger effect = lower value
Outline: as §2

HACAT [2] = test: qHTS assay to identify novel small-molecules to repurpose for Merkel cell carcinoma treatment (AID 1296009); settings: MCC and control cell lines, CellTiter-Glo viability, 72 h; at 44.8 µM (top of the series) unless noted
Outline: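 qHTS format: cells treated with library compounds in DMSO across 8 (NPC) or 11 (MIPE) concentrations. Readout after 72 hr at 37 degree celsius was CellTiter-Glo luminescence.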
Also: nearly all actives have a fitted effect of over 60% in size.

Cc1c(I)c(=O)n(-c2ccccc2)n1C
inactive: Potency (TAB109) | Potency (TAB113) | Potency (TAB165) | Potency (W2) | max response (CRL-7250) 1.27% | max response (HEK293) -2.1% | max response (HaCat [1]) -20.9% | max response (KB-3-1) 2.22% | outcome (NIH3T3)

CCCCCCCCCCCCCCCCCCO
inactive: Potency (TAB109) | Potency (TAB113) | Potency (TAB165) | Potency (W2) | max response (CRL-7250) 0.886% | max response (HEK293) -5.18% | max response (HaCat [1]) -4.21% | max response (KB-3-1) 12.1% | outcome (NIH3T3)

CCCCCCCC(=O)OCC(O)CO (stereo not drawn)
inactive: Potency (TAB109) | Potency (TAB113) | Potency (TAB165) | Potency (W2) | max response (CRL-7250) -18.7% | max response (HEK293) -8.91% | max response (HaCat [1]) -12% | max response (KB-3-1) -2.18% | max response (NIH3T3) -10.3%

O=C(OOC(=O)c1ccccc1)c1ccccc1
inactive: Potency (TAB109) | Potency (TAB113) | Potency (TAB165) | Potency (W2) | outcome (CRL-7250) | max response (HEK293) 2.9% | max response (HaCat [1]) -8.52% | max response (KB-3-1) -3.15% | outcome (NIH3T3)

O=C(O)c1ccccc1C(=O)Nc1ccc(S(=O)(=O)Nc2nccs2)cc1
inactive: Potency (TAB109) | Potency (TAB113) | Potency (TAB165) | Potency (W2) | max response (CRL-7250) -2.05% | outcome (HEK293) | max response (HaCat [1]) -2.6% | max response (KB-3-1) 5.93% | max response (NIH3T3) -7.95%

C=CCN1C[C@H](C(=O)N(CCCN(C)C)C(=O)NCC)C[C@@H]2c3cccc4[nH]cc(c34)C[C@H]21
inactive: outcome (CRL-7250) | max response (HEK293) 1.65% | max response (HaCat [1]) -1.25% | outcome (NIH3T3)

O=C(O)CNC(=O)c1ccccc1I
inactive: Potency (TAB109) | Potency (TAB113) | Potency (TAB165) | Potency (W2) | max response (CRL-7250) 4.72% | max response (HEK293) -1.69% | max response (HaCat [1]) -16.3% | max response (KB-3-1) 7.37% | outcome (NIH3T3)

O=c1[nH]c2cc(C(F)(F)F)c(N3CCOCC3)cc2n(CP(=O)(O)O)c1=O
inactive: Potency (TAB109) | Potency (TAB113) | Potency (TAB165) | Potency (W2) | outcome (CRL-7250) | max response (HEK293) 2.88% | max response (HaCat [1]) 2.4% | max response (KB-3-1) 8.61% | outcome (NIH3T3)

CC(=O)Oc1cccc(C)c1
inactive: Potency (TAB109) | Potency (TAB113) | Potency (TAB165) | Potency (W2) | max response (CRL-7250) 2.1% | max response (HEK293) -2.07% | outcome (HaCat [1]) | max response (NIH3T3) -2.31% | outcome (HACAT [2])

COc1ccc(C(=O)N2CCN(CC(=O)N3CCOCC3)CC2)cc1
inactive: Potency (TAB109) | Potency (TAB113) | Potency (TAB165) | Potency (W2) | max response (CRL-7250) 3.53% | max response (HEK293) 4.6% | outcome (HaCat [1]) | outcome (NIH3T3) | outcome (HACAT [2])

NS(=O)(=O)c1ccc(C(=O)O)cc1
inactive: Potency (TAB109) | Potency (TAB113) | Potency (TAB165) | Potency (W2) | max response (CRL-7250) -10.9% | max response (HEK293) -0.608% | outcome (HaCat [1]) | max response (NIH3T3) 1.17% | outcome (HACAT [2])

Nc1ccc(C(=O)Oc2ccccc2)c(O)c1
inactive: Potency (TAB109) | Potency (TAB113) | Potency (TAB165) | Potency (W2) | max response (CRL-7250) 2.06% | max response (HEK293) 0.228% | max response (HaCat [1]) -1.24% | outcome (NIH3T3)

O=C(NCC(O)CO)c1c(I)c(C(=O)NCC(O)CO)c(I)c(N(CCO)C(=O)CO)c1I (stereo not drawn)
inactive: max response (CRL-7250) -2.46% | max response (HEK293) -0.64% | outcome (HaCat [1]) | max response (NIH3T3) 2.96% | outcome (HACAT [2])

O[C@@H]1CO[C@H]2[C@@H]1OC[C@@H]2O
inactive: Potency (TAB109) | Potency (TAB113) | Potency (TAB165) | Potency (W2) | outcome (CRL-7250) | max response (HEK293) -0.534% | outcome (HaCat [1]) | max response (NIH3T3) 4.37% | outcome (HACAT [2])

O=C(O)CCC(=O)O
inactive: Potency (TAB109) | Potency (TAB113) | Potency (TAB165) | Potency (W2) | max response (CRL-7250) 3.26% | max response (HEK293) 3.09% | outcome (HaCat [1]) | max response (NIH3T3) -0.925% | outcome (HACAT [2])

O=C(O)CCCc1ccccc1
inactive: Potency (TAB109) | Potency (TAB113) | Potency (TAB165) | Potency (W2) | max response (CRL-7250) 1.18% | outcome (HEK293) | max response (HaCat [1]) 2.59% | max response (NIH3T3) -2.38%

CCCNC(C)(C)COC(=O)c1ccccc1
inactive: Potency (TAB109) | Potency (TAB113) | Potency (TAB165) | max response (CRL-7250) -0.75% | max response (HEK293) 3.12% | outcome (HaCat [1]) | max response (NIH3T3) 4.95% | outcome (HACAT [2])

CCN(CC)S(=O)(=O)c1ccc(C(=O)O)cc1
inactive: Potency (TAB109) | Potency (TAB113) | Potency (TAB165) | Potency (W2) | max response (CRL-7250) -2.94% | outcome (HEK293) | max response (HaCat [1]) 1.67% | max response (NIH3T3) -6.52%

CC(C)(C)C(=O)OCOC(=O)[C@@H]1N2C(=O)[C@@H](NC(=O)[C@H](N)c3ccccc3)[C@H]2SC1(C)C
inactive: Potency (TAB109) | Potency (TAB113) | Potency (TAB165) | Potency (W2) | max response (CRL-7250) -7.59% | max response (HEK293) -3.05% | max response (HaCat [1]) -3.68% | max response (NIH3T3) -5.28%

CCCCCCCCCCC(CO)CCCCCCCC (stereo not drawn)
inactive: Potency (TAB109) | Potency (TAB113) | Potency (TAB165) | max response (CRL-7250) -6.12% | outcome (HEK293) | max response (HaCat [1]) -2.15% | max response (NIH3T3) 1.86%

c1ccc2[nH]ccc2c1
inactive: Potency (TAB109) | Potency (TAB113) | Potency (TAB165) | Potency (W2) | max response (CRL-7250) 4.59% | max response (HEK293) -5.55% | outcome (HaCat [1]) | outcome (NIH3T3) | outcome (HACAT [2])
